The source of these data is publication PMC8384837, “Expanding the binding specificity for RNA recognition by a PUF domain”.

Chain of PUM1 PUF domain R3-YFV (Q14671 828-1176 C935Y/R936F/Q939V): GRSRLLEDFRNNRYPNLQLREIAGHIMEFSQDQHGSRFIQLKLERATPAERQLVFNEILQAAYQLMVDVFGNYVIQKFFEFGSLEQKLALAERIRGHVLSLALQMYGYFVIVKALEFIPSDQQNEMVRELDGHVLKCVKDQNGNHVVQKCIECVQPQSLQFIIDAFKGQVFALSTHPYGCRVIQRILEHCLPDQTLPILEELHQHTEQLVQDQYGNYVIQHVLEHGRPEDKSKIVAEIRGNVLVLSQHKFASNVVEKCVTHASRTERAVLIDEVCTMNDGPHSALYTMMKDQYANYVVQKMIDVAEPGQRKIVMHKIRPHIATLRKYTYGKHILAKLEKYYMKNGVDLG

The test has as its target PUM1 PUF domain R3-YFV (Homo sapiens, UniProt Q14671 828-1176, C935Y;R936F;Q939V). Nature of the test: yeast three-hybrid, YBZ-1, SC-Leu-His + 0.5 mM 3-AT, 4 days. The note with it: tags: N-Gal4 AD-HA kept; label: inside an RPR1-promoter hybrid RNA with tandem MS2 sites; ssRNA. The gist of the method:
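Sequencing with Illumina followed PCR amplification of the repeat regions from transformants grown four days on SC-Leu (input) or SC-Leu-His + 0.5 mM 3-AT (selection). The transformants were strain YBZ-1 with a LexA–MS2 coat fusion and a HIS3 reporter, carrying Pumilio-1 PUF domain libraries and matching RNA elements. The interaction score is the log change in variant frequency from input to selection, computed in log2 with a pseudocount of 1 for absent variants.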
Regarding “GGCUAGAACUAGUGGAUCCCCCGGCGCCCGGCGGCUCGAGCCCGGGUAAGUGUAAUUAGUCUGCAUGCCGCCGGGCGCCAUGCCUGCAGGUCGACUCUAGAAAACAUG”, the binding signal was 0.45 log2 enrichment (interaction score).

As for “GGCUAGAACUAGUGGAUCCCCCGGCGCCCGGCGGCUCGAGCCCGGGUAAGUGUAAGUAGUCUGCAUGCCGCCGGGCGCCAUGCCUGCAGGUCGACUCUAGAAAACAUG”, the binding signal was 4.24 log2 enrichment (interaction score).

Take “GGCUAGAACUAGUGGAUCCCCCGGCGCCCGGCGGCUCGAGCCCGGGUAAGUGUAAAUAGUCUGCAUGCCGCCGGGCGCCAUGCCUGCAGGUCGACUCUAGAAAACAUG”: the binding signal is 1.56 log2 enrichment (interaction score).
